# In PubChem BioAssay (NCI):
# This is part of a sample that, as a whole, favours compounds with a hit. Of some 79,000 tested, about 15% had one in any assay. A number with no mark means an inactive call. Activity calls are given as the source filed them. Cut-off read from the data, not from the text of the source: active = growth inhibition above about 70%; inactive = the rest.
# Tests used:
# [1] = NCI Yeast Anticancer Drug Screen. Data for the rad52 strain (AID 147);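 note: 0% = growth of vehicle-treated control cultures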; settings: S. cerevisiae rad52 mutant growth inhibition, hits give high values
# Summary of the method: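 Read-out: growth inhibition versus vehicle-treated controls. Cells were a DNA repair-deficient yeast strain treated with compounds.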
# [2] = NCI Yeast Anticancer Drug Screen. Data for the wt1 strain (AID 149);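 note: 0% = growth of vehicle-treated wt1 cultures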; settings: S. cerevisiae wt1 strain (SPY 50644) growth inhibition, hits give high values
# Summary of the method: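 wt1 yeast, compound-treated; % growth inhibition vs vehicle control.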
# [3] = NCI Yeast Anticancer Drug Screen. Data for the rad50EPP+ strain (AID 151);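 note: 0% = growth of vehicle-treated control cultures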; settings: S. cerevisiae rad50 mutant strain, hits give high values
# Summary of the method: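 Growth inhibition read against vehicle controls in rad50EPP+ yeast, a strain altered in DNA damage repair, after compound exposure.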
# [4] = NCI Yeast Anticancer Drug Screen. Data for the rad50 strain (AID 155);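 note: 0% = growth of vehicle-only cultures of the same strain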; settings: S. cerevisiae rad50 strain growth inhibition, hits give high values
# Summary of the method: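 Genetically altered yeast (DNA repair pathway); compound treatment; growth inhibition vs vehicle ctrl.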
# [5] = NCI Yeast Anticancer Drug Screen. Data for the mec2-1 strain (AID 157); settings: S. cerevisiae mec2-1 strain, hits give high values
# Summary of the method: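 Yeast mec2-1 mutant treated with compound. Readout: growth inhibition vs vehicle controls.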
# [6] = NCI Yeast Anticancer Drug Screen. Data for the rad14 strain (AID 159);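 note: 0% = growth of vehicle-treated control cultures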; settings: S. cerevisiae rad14 strain growth inhibition, hits give high values
# Summary of the method: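 Test compounds were applied to a repair-deficient yeast strain. Its growth was then compared with that of cultures given vehicle alone, and inhibition was expressed relative to those controls.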
# [7] = NCI Yeast Anticancer Drug Screen. Data for the sgs1 mgt1 strain (AID 161);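 note: 0% = growth of cultures given vehicle only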; settings: S. cerevisiae sgs1 mgt1 strain, hits give high values
# Summary of the method: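 Genetically altered yeast, compound exposure, growth inhibition relative to vehicle.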
# [8] = NCI Yeast Anticancer Drug Screen. Data for the CLN2oe strain (AID 163);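 note: 0% = growth of vehicle-only control cultures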; settings: S. cerevisiae CLN2oe strain, hits give high values
# Summary of the method: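 Read-out: yeast growth inhibition, expressed relative to vehicle-only controls. The strain bears an engineered cell-cycle alteration.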
# [9] = NCI Yeast Anticancer Drug Screen. Data for the cln2 rad14 strain (AID 165);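 note: 0% = growth equal to vehicle treated cultures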; settings: S. cerevisiae cln2 rad14 strain, hits give high values
# Summary of the method: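 cln2 rad14 yeast strain; compound exposure; growth inhibition read vs vehicle controls.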
# [10] = NCI Yeast Anticancer Drug Screen. Data for the bub3 strain (AID 167); settings: S. cerevisiae bub3 mutant strain, hits give high values
# Summary of the method: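 Yeast carrying a defined mutation is treated with each compound, and growth is compared with that of vehicle-exposed cells to give inhibition.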
# [11] = NCI Yeast Anticancer Drug Screen. Data for the mlh1 strain (AID 171);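 note: 0% = growth of vehicle-treated control cultures of the same strain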; settings: S. cerevisiae mlh1 strain growth inhibition, hits give high values
# Summary of the method: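 Read-out: growth inhibition versus vehicle controls. Strain: engineered yeast with a defined DNA repair or cell cycle defect, compound-treated.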
# [12] = NCI Yeast Anticancer Drug Screen. Data for the sgs1 strain (AID 173);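 note: 0% = growth of vehicle-only control cultures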; settings: S. cerevisiae sgs1 mutant, hits give high values
# Summary of the method: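 Read-out: yeast growth inhibition relative to vehicle controls, following compound exposure of a strain with a defined DNA repair/cell cycle alteration.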
# [13] = NCI Yeast Anticancer Drug Screen. Data for the mlh1 rad18 strain (AID 175); settings: S. cerevisiae mlh1 rad18 strain growth inhibition, hits give high values
# Summary of the method: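 Yeast w/ defined DNA-repair lesions; compound exposure; growth vs vehicle controls → % inhibition.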
# [14] = NCI Yeast Anticancer Drug Screen. Data for the rad18 strain (AID 177); settings: S. cerevisiae rad18 mutant growth inhibition, hits give high values
# Summary of the method: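 Readout: growth inhibition vs vehicle controls. Cells: genetically altered yeast strain, DNA repair defect.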
# [15] = at 5.0 µM (retest, dose inferred, filed as 0.5)
# [16] = at 50.0 µM (retest, dose inferred, filed as 5.0)
compound,measurement,setting,value
CC(C)CN(CC(C)C)C(=O)c1ccc(Cl)c(Cl)c1,growth inhibition,[1]; at 1.2 µM,-4%
same,growth inhibition,[1]; at 3.7 µM,0%
same,growth inhibition,[1]; at 11.0 µM,6%
same,growth inhibition,[1]; at 33.0 µM,82% (active)
same,growth inhibition,[1]; at 100.0 µM,98% (active)
same,growth inhibition,[2]; at 1.2 µM,-3%
same,growth inhibition,[2]; at 3.7 µM,-3%
same,growth inhibition,[2]; at 11.0 µM,-3%
same,growth inhibition,[2]; at 33.0 µM,63%
same,growth inhibition,[2]; at 100.0 µM,98% (active)
same,growth inhibition,[3]; at 1.2 µM,-2%
same,growth inhibition,[3]; at 3.7 µM,0%
same,growth inhibition,[3]; at 11.0 µM,2%
same,growth inhibition,[3]; at 33.0 µM,6%
same,growth inhibition,[3]; at 100.0 µM,3%
same,growth inhibition,[4]; at 1.2 µM,-2%
same,growth inhibition,[4]; at 3.7 µM,4%
same,growth inhibition,[4]; [15],-10%
same,growth inhibition,[4]; at 11.0 µM,6%
same,growth inhibition,[4]; at 33.0 µM,85% (active)
same,growth inhibition,[4]; [16],94% (active)
same,growth inhibition,[4]; at 50.0 µM,94.7% (active)
same,growth inhibition,[4]; at 100.0 µM,99% (active)
same,growth inhibition,[5]; at 1.2 µM,-1%
same,growth inhibition,[5]; at 3.7 µM,1%
same,growth inhibition,[5]; [15],6%
same,growth inhibition,[5]; at 11.0 µM,0%
same,growth inhibition,[5]; at 33.0 µM,82% (active)
same,growth inhibition,[5]; [16],76% (active)
same,growth inhibition,[5]; at 50.0 µM,98% (active)
same,growth inhibition,[5]; at 100.0 µM,99% (active)
same,growth inhibition,[6]; at 1.2 µM,-2%
same,growth inhibition,[6]; at 3.7 µM,-1%
same,growth inhibition,[6]; at 11.0 µM,9%
same,growth inhibition,[6]; at 33.0 µM,31%
same,growth inhibition,[6]; at 100.0 µM,99% (active)
same,growth inhibition,[7]; [15],-3%
same,growth inhibition,[7]; [16],83% (active)
same,growth inhibition,[7]; at 50.0 µM,95.8% (active)
same,growth inhibition,[8]; at 1.2 µM,2%
same,growth inhibition,[8]; at 3.7 µM,9%
same,growth inhibition,[8]; at 11.0 µM,14%
same,growth inhibition,[8]; at 33.0 µM,41%
same,growth inhibition,[8]; at 100.0 µM,99% (active)
same,growth inhibition,[9]; [15],-29%
same,growth inhibition,[9]; [16],50%
same,growth inhibition,[9]; at 50.0 µM,93.2% (active)
same,growth inhibition,[10]; at 1.2 µM,4%
same,growth inhibition,[10]; at 3.7 µM,3%
same,growth inhibition,[10]; [15],-18%
same,growth inhibition,[10]; at 11.0 µM,8%
same,growth inhibition,[10]; at 33.0 µM,25%
same,growth inhibition,[10]; [16],22%
same,growth inhibition,[10]; at 50.0 µM,83% (active)
same,growth inhibition,[10]; at 100.0 µM,99% (active)
same,growth inhibition,[11]; at 1.2 µM,0%
same,growth inhibition,[11]; at 3.7 µM,2%
same,growth inhibition,[11]; at 11.0 µM,5%
same,growth inhibition,[11]; at 33.0 µM,39%
same,growth inhibition,[11]; at 100.0 µM,98% (active)
same,growth inhibition,[12]; at 1.2 µM,0%
same,growth inhibition,[12]; at 3.7 µM,3%
same,growth inhibition,[12]; at 11.0 µM,5%
same,growth inhibition,[12]; at 33.0 µM,62%
same,growth inhibition,[12]; at 100.0 µM,99% (active)
same,growth inhibition,[13]; [15],-17%
same,growth inhibition,[13]; [16],96% (active)
same,growth inhibition,[13]; at 50.0 µM,97.5% (active)
same,growth inhibition,[14]; at 1.2 µM,0%
same,growth inhibition,[14]; at 3.7 µM,4%
same,growth inhibition,[14]; at 11.0 µM,5%
same,growth inhibition,[14]; at 33.0 µM,66%
same,growth inhibition,[14]; at 100.0 µM,99% (active)
